Measurements as given in article PMC7862700, “An all-to-all approach to the identification of sequence-specific readers for epigenetic DNA modifications on cytosine”.

Legend:
Assay in all cases: DAPPL (digital affinity profiling via proximity ligation, sequencing); 10 mM Tris-HCl pH 7.5, 50 mM NaCl, 1 mM DTT, 4% glycerol, room temperature, 30 min; GST-TFs on glutathione beads, 16-mer random dsDNA library, 0.1% formaldehyde crosslink after washing; high values mean tight binding
Conditions in all cases: protein: recombinant; tags: N-terminal GST; dsDNA, one strand shown
ERF = biological target: T1, ERF (Homo sapiens, UniProt P50548 1-548)
T1 sequence: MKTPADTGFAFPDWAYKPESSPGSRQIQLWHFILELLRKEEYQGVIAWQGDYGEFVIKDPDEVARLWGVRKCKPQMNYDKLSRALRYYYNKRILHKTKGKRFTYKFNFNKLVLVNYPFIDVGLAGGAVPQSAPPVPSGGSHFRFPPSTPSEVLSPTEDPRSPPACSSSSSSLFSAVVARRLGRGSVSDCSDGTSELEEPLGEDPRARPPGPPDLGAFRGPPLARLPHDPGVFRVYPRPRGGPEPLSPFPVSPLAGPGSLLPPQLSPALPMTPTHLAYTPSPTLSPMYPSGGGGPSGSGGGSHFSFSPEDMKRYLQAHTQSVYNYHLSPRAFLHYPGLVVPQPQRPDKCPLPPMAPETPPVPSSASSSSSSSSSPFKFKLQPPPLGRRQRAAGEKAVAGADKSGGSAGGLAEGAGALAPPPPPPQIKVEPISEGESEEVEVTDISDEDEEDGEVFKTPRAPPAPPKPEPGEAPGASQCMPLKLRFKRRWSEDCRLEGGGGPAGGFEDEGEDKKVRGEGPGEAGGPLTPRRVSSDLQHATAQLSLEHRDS
Summary of the method: (§1)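 Binding signal is each hexamer's read frequency for a factor divided by its frequency in the tag-only sample. The factors were GST-fused human transcription factors from yeast, captured on glutathione beads, DNA-barcoded and pooled with that sample. Pools were incubated with 200 nmole of a random double-stranded 16-mer DNA library in Tris/NaCl/DTT/glycerol buffer at room temperature for 30 min, then washed, crosslinked with 0.1% formaldehyde, proximity-ligated with BsaI/T4 ligase (1 h, 37 °C), PCR-amplified and sequenced on an Illumina NextSeq500.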

ETV3L = biological target: T2, ETV3L (Homo sapiens, UniProt Q6ZN32 1-361)
T2 sequence: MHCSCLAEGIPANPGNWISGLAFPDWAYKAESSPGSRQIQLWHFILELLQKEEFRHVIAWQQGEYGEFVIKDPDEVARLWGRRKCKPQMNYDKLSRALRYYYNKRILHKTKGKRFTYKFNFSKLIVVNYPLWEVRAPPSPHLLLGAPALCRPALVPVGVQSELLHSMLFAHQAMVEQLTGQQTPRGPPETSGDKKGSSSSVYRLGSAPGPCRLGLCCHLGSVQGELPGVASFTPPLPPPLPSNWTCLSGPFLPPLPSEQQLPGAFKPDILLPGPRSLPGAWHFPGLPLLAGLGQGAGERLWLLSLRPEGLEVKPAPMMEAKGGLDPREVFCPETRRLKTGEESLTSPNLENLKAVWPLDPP
Summary of the method: as §1

ETS2 = biological target: T3, ETS2 (Homo sapiens, UniProt P15036 1-469)
T3 sequence: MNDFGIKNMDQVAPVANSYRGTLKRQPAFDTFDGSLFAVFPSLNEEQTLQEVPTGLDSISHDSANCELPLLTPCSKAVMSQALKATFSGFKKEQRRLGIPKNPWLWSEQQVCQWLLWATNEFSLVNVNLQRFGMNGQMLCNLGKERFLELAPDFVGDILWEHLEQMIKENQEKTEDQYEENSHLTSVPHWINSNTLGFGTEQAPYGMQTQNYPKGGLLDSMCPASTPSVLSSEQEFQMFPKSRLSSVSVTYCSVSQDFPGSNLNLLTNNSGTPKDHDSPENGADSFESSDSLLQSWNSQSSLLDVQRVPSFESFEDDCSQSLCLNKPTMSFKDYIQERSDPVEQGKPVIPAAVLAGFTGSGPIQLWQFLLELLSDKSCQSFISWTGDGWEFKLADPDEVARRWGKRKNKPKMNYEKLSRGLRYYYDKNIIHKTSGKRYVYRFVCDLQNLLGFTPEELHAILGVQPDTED
Summary of the method: as §1

SPDEF = biological target: T4, SPDEF (Homo sapiens, UniProt O95238 1-335)
T4 sequence: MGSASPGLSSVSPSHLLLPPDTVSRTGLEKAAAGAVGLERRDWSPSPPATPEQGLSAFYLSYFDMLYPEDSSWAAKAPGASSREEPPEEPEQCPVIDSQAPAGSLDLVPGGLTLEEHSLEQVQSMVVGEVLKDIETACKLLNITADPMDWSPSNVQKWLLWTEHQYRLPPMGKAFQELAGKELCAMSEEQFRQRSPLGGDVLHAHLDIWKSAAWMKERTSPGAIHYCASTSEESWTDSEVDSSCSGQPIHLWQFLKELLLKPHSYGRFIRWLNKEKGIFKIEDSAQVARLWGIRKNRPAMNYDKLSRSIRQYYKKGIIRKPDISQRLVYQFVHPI
Summary of the method: as §1

ETV7 = biological target: T5, ETV7 (Homo sapiens, UniProt Q9Y603 1-341)
T5 sequence: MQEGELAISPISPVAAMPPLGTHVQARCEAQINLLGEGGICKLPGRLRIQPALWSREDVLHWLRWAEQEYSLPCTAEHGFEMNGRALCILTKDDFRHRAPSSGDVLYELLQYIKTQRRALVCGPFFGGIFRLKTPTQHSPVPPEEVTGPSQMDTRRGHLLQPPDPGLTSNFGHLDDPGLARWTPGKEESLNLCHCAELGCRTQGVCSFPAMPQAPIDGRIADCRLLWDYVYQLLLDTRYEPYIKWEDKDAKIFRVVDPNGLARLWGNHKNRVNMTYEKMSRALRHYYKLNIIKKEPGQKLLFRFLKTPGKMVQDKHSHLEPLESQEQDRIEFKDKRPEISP
Summary of the method: as §1

ELF5 = biological target: T6, ELF5 (Homo sapiens, UniProt Q9UKW6-2 1-255)
T6 sequence: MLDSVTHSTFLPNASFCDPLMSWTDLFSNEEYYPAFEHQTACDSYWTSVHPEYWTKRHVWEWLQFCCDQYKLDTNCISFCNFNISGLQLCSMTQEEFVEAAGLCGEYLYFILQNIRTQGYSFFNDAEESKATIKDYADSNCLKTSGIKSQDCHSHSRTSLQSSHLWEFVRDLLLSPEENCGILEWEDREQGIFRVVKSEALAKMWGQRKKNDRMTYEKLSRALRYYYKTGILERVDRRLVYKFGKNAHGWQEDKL
Summary of the method: as §1

ETV3 = biological target: T7, ETV3 (Homo sapiens, UniProt P41162-2 1-143)
T7 sequence: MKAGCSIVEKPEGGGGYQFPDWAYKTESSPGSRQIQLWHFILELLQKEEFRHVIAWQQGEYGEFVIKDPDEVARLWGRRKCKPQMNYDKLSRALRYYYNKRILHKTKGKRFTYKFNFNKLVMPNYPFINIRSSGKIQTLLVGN
Summary of the method: as §1

ETV6 = ETV6 (Homo sapiens, UniProt P41212 1-452)
Chain of ETV6 (P41212 whole entry): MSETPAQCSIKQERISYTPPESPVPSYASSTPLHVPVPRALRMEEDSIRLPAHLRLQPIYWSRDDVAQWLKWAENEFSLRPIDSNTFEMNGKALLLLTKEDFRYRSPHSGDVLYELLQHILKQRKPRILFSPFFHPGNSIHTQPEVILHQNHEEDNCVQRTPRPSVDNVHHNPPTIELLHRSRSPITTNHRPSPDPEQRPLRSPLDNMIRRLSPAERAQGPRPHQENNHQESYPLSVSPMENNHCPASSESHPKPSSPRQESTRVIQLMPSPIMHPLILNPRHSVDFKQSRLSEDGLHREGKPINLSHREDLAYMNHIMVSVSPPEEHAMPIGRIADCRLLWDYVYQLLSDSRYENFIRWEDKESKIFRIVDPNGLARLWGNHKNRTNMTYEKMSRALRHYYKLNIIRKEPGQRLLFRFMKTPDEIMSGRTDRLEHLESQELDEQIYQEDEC
Summary of the method: as §1

Sequence | binding signal (ERF) | binding signal (ETV3L) | binding signal (ETS2) | binding signal (SPDEF) | binding signal (ETV7) | binding signal (ELF5) | binding signal (ETV3) | binding signal (ETV6)
TAAGCC | 1.15 fold enrichment (6-mer frequency, TF over GST control) | 1.2 fold enrichment (6-mer frequency, TF over GST control) | 1.15 fold enrichment (6-mer frequency, TF over GST control) | 1.12 fold enrichment (6-mer frequency, TF over GST control) | 1.1 fold enrichment (6-mer frequency, TF over GST control) | 1.03 fold enrichment (6-mer frequency, TF over GST control) | 1.12 fold enrichment (6-mer frequency, TF over GST control) | 1.03 fold enrichment (6-mer frequency, TF over GST control)
CTTACT | 1.32 fold enrichment (6-mer frequency, TF over GST control) | 1.22 fold enrichment (6-mer frequency, TF over GST control) | 1.26 fold enrichment (6-mer frequency, TF over GST control) | 1.21 fold enrichment (6-mer frequency, TF over GST control) | 1.18 fold enrichment (6-mer frequency, TF over GST control) | 1.3 fold enrichment (6-mer frequency, TF over GST control) | 1.27 fold enrichment (6-mer frequency, TF over GST control) | 1.3 fold enrichment (6-mer frequency, TF over GST control)
ATGGCT | 1.27 fold enrichment (6-mer frequency, TF over GST control) | 1.37 fold enrichment (6-mer frequency, TF over GST control) | 1.32 fold enrichment (6-mer frequency, TF over GST control) | 1.23 fold enrichment (6-mer frequency, TF over GST control) | 1.34 fold enrichment (6-mer frequency, TF over GST control) | 1.25 fold enrichment (6-mer frequency, TF over GST control) | 1.33 fold enrichment (6-mer frequency, TF over GST control) | 1.38 fold enrichment (6-mer frequency, TF over GST control)
ACACAA | 1.26 fold enrichment (6-mer frequency, TF over GST control) | 1.2 fold enrichment (6-mer frequency, TF over GST control) | 1.25 fold enrichment (6-mer frequency, TF over GST control) | 1.17 fold enrichment (6-mer frequency, TF over GST control) | 1.08 fold enrichment (6-mer frequency, TF over GST control) | 1.17 fold enrichment (6-mer frequency, TF over GST control) | 1.13 fold enrichment (6-mer frequency, TF over GST control) | 1.2 fold enrichment (6-mer frequency, TF over GST control)
CTACCC | 1.29 fold enrichment (6-mer frequency, TF over GST control) | 1.32 fold enrichment (6-mer frequency, TF over GST control) | 1.38 fold enrichment (6-mer frequency, TF over GST control) | 1.29 fold enrichment (6-mer frequency, TF over GST control) | 1.23 fold enrichment (6-mer frequency, TF over GST control) | 1.29 fold enrichment (6-mer frequency, TF over GST control) | 1.28 fold enrichment (6-mer frequency, TF over GST control) | 1.21 fold enrichment (6-mer frequency, TF over GST control)
GCCTCA | 1.35 fold enrichment (6-mer frequency, TF over GST control) | 1.31 fold enrichment (6-mer frequency, TF over GST control) | 1.13 fold enrichment (6-mer frequency, TF over GST control) | 1.16 fold enrichment (6-mer frequency, TF over GST control) | 1.24 fold enrichment (6-mer frequency, TF over GST control) | 1.15 fold enrichment (6-mer frequency, TF over GST control) | 1.19 fold enrichment (6-mer frequency, TF over GST control) | 1.18 fold enrichment (6-mer frequency, TF over GST control)
TGGTAT | 1.34 fold enrichment (6-mer frequency, TF over GST control) | 1.37 fold enrichment (6-mer frequency, TF over GST control) | 1.33 fold enrichment (6-mer frequency, TF over GST control) | 1.42 fold enrichment (6-mer frequency, TF over GST control) | 1.35 fold enrichment (6-mer frequency, TF over GST control) | 1.37 fold enrichment (6-mer frequency, TF over GST control) | 1.28 fold enrichment (6-mer frequency, TF over GST control) | 1.31 fold enrichment (6-mer frequency, TF over GST control)
CCGTAC | 1.39 fold enrichment (6-mer frequency, TF over GST control) | 1.25 fold enrichment (6-mer frequency, TF over GST control) | 1.32 fold enrichment (6-mer frequency, TF over GST control) | 1.41 fold enrichment (6-mer frequency, TF over GST control) | 1.32 fold enrichment (6-mer frequency, TF over GST control) | 1.46 fold enrichment (6-mer frequency, TF over GST control) | 1.36 fold enrichment (6-mer frequency, TF over GST control) | 1.33 fold enrichment (6-mer frequency, TF over GST control)
TATTCG | 1.17 fold enrichment (6-mer frequency, TF over GST control) | 1.16 fold enrichment (6-mer frequency, TF over GST control) | 1.13 fold enrichment (6-mer frequency, TF over GST control) | 1.1 fold enrichment (6-mer frequency, TF over GST control) | 1.19 fold enrichment (6-mer frequency, TF over GST control) | 1.09 fold enrichment (6-mer frequency, TF over GST control) | 1.19 fold enrichment (6-mer frequency, TF over GST control) | 1.02 fold enrichment (6-mer frequency, TF over GST control)
